These results are taken from PubChem BioAssay (NCI).

Some test systems named below: T-47D breast; BT-549 breast; MDA-MB-435 melanoma; SW-620 colon; MCF7 breast; HCT-116 colon; HCC-2998 colon; KM12 colon.
What all share (test): NCI-60 one-dose screen, 48 h (100 = growth as untreated, 0 = no growth, -100 = all killed)
Settings in all cases: 10 µM unless noted

Compounds without any hit were thinned out: in the full panel of roughly 83,000, 20% have a hit.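 Cells were grown in 96-well plates and exposed to the test compound at a single concentration for 48 hours; results are reported as percent growth, with values below 10 considered active.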 Values without a mark were called inactive. Calls of active or inactive are those of the source.

Consider `COc1ccc(-c2coc3c(CO)c(O)ccc3c2=O)cc1`, for which the growth was 61.8% in the test on T-47D breast; 14.2% in the test on BT-549 breast; 60.2% in the test with MDA-MB-435 melanoma; 83.5% in the test with SW-620 colon; 40.8% with MCF7 breast; 19.3% in the test with HCT-116 colon. Further, the growth in the test on HCC-2998 colon is 29.6%; in the test on KM12 colon, 60.4%.

As to `Nc1ncc(-c2ccc3ncnc(Nc4cncc(Cl)c4)c3c2)cn1`, the growth in the test on T-47D breast was -7.28% (active); in the test with BT-549 breast, 64.2%; in the test on MDA-MB-435 melanoma, 75.1%; in the test on SW-620 colon, 95.8%; in the test with MCF7 breast, 37.8%; in the test with HCT-116 colon it was 82.4%. Also, the growth with HCC-2998 colon is 79.7%; in the test with KM12 colon, 82.5%.

Turning to `CS(=O)(=O)Nc1cccc(-c2ccc3ncnc(Nc4ccc(F)c(Cl)c4)c3c2)c1`, the growth with T-47D breast was -21.7% (active); with BT-549 breast, 35.4%; in the test on MDA-MB-435 melanoma, 38.7%; in the test with SW-620 colon, 7.1% (active); in the test on MCF7 breast, 15.3%; in the test on HCT-116 colon it was 16.1%. For the same molecule, the growth in the test with HCC-2998 colon was 20.2%; in the test with KM12 colon it was 21.6%.

Consider `COc1cc(NC(C)CCCN2C(=O)c3ccccc3C2=O)c2nc(C)ccc2c1OC` (stereo not drawn), for which the growth was 95.1% in the test on T-47D breast; 103% with BT-549 breast; 111% in the test on MDA-MB-435 melanoma; 97.3% with SW-620 colon; 90.6% in the test with MCF7 breast; 85.4% with HCT-116 colon. Besides, the growth is 95.4% in the test on HCC-2998 colon and 107% with KM12 colon.

`COc1cc(NS(C)(=O)=O)ccc1Cc1c2ccccc2nc2ccccc12`: the growth in the test on T-47D breast is 33.5%; in the test on BT-549 breast it was -13.9% (active); in the test on MDA-MB-435 melanoma it was 51.1%; with SW-620 colon, 26.6%; in the test with MCF7 breast it was 28%; in the test with HCT-116 colon, 0.0983% (active). Moreover, the growth is 11.9% with HCC-2998 colon and 11.1% with KM12 colon.

As for `CC1=C2C(=C[C@@](C)(CO)[C@@H]2OC(=O)N(C)CCN(C)C(=O)OC(C)(C)C)C(=O)[C@](C)(O)C12CC2`, the growth in the test on T-47D breast was 45.2%; with BT-549 breast, 56.8%; with MDA-MB-435 melanoma, 72.6%; with SW-620 colon, 71.3%; in the test with MCF7 breast, 34.8%; in the test on HCT-116 colon it was 15.9%. Moreover, the figures for the growth in the test with HCC-2998 colon and with KM12 colon were 75.8% and 74%, respectively.

In the case of `O=S(c1ccccc1)c1ccc2nnnn2n1` (stereo not drawn), the growth was 91.7% in the test with T-47D breast; 98.1% in the test with BT-549 breast; 108% with MDA-MB-435 melanoma; 59.9% in the test with SW-620 colon; 86.3% in the test with MCF7 breast; 60.7% in the test with HCT-116 colon. The values for the growth in the test on HCC-2998 colon and in the test on KM12 colon were 113% and 98.2%, respectively.

For `CC(C)CNCC(O)COc1ccc(C(C)(C)c2ccc(OCC(O)CNCC(C)C)cc2)cc1` (stereo not drawn), the growth was -31.3% (active) in the test on T-47D breast; 69.4% in the test with BT-549 breast; 7.56% (active) in the test with MDA-MB-435 melanoma; 1.07% (active) with SW-620 colon; 10.3% in the test on MCF7 breast; 0.347% (active) with HCT-116 colon. The growth with HCC-2998 colon is -24.5% (active); in the test with KM12 colon, 37.1%.

In the case of `O=C(O)c1ccc(-c2nn(-c3ccc(C(=O)O)cc3)cc2/C=N/Nc2c(F)c(F)cc(F)c2F)cc1`, the growth with T-47D breast was 95%; with BT-549 breast, 120%; with MDA-MB-435 melanoma, 107%; in the test on SW-620 colon, 110%; in the test with MCF7 breast it was 95.7%; in the test with HCT-116 colon, 100%. The growth in the test on HCC-2998 colon and in the test with KM12 colon was 100% in each case.

As for `CC(C)(C)NCC(O)COc1c(Br)c(Br)c(Br)c2c1OC(C)(C)C2` (stereo not drawn), the growth in the test on T-47D breast is -26.4% (active); with BT-549 breast, 32.7%; in the test with MDA-MB-435 melanoma, -68.6% (active); with SW-620 colon it was -97.5% (active); in the test with MCF7 breast, -74.2% (active); in the test on HCT-116 colon it was -26.5% (active). In addition, the growth with HCC-2998 colon is -74.9% (active); in the test with KM12 colon, -80.7% (active).

In the case of `COc1ccc(-c2nn(-c3ccc(NC(=O)c4cc(Cl)cc(Cl)c4)cc3)cc2-c2ccncc2)cc1Cl`, the growth was 67.4% in the test on T-47D breast; 66.8% in the test on BT-549 breast; 68.6% in the test on MDA-MB-435 melanoma; 68.6% in the test with SW-620 colon; 73.7% with MCF7 breast; 55.7% with HCT-116 colon. The growth in the test on HCC-2998 colon is 49.6%; in the test on KM12 colon, 29.7%.

For `COc1cc2ncnc(Oc3ccc(NC(=O)Nc4ccc(C5(C#N)CCCC5)cc4)c4ccccc34)c2cc1OC`, the growth with T-47D breast was 64.3%; in the test with BT-549 breast, 86.5%; in the test with MDA-MB-435 melanoma, 43.4%; in the test with SW-620 colon, 53.9%; in the test on MCF7 breast, 55.2%; in the test on HCT-116 colon, 30.8%. Moreover, the growth in the test on HCC-2998 colon was 107%; in the test with KM12 colon it was 43.7%.

As to `COC(=O)c1oc2c(C(C)=O)c(OCCN3CCCCC3)ccc2c1C`, the growth is 129% in the test on T-47D breast; 130% in the test on BT-549 breast; 80.8% in the test with MDA-MB-435 melanoma; 103% in the test on SW-620 colon; 105% in the test on MCF7 breast; 89.7% with HCT-116 colon. The values for the growth with HCC-2998 colon and with KM12 colon were 113% and 102%, respectively.

As to `CCCCCC/C=N/Nc1ccc([N+](=O)[O-])cn1`, the growth with T-47D breast was 88.4%; in the test with BT-549 breast it was 96.2%; in the test with MDA-MB-435 melanoma, 101%; with SW-620 colon, 102%; in the test with MCF7 breast, 90.7%; in the test on HCT-116 colon, 84.7%. The values for the growth in the test on HCC-2998 colon and in the test with KM12 colon were 85.9% and 99.5%, respectively.

On to `CCC1CN2C(=N1)c1ccccc1-c1cc(Cl)ccc12` (stereo not drawn), for which the growth is 21.9% in the test with T-47D breast; 42.5% in the test with BT-549 breast; 25.4% in the test with MDA-MB-435 melanoma; 18.6% with SW-620 colon; 4.59% (active) in the test with MCF7 breast; 1.68% (active) in the test with HCT-116 colon. For the same molecule, the results for the growth in the test with HCC-2998 colon and with KM12 colon were 28.5% and 16.7%, respectively.

As to `C[C@@H]1CC2C3C[C@H](F)C4=CC(=O)C=C[C@]4(C)[C@@]3(F)[C@@H](O)C[C@]2(C)[C@@]1(O)C(=O)CO` (stereo partly drawn), the growth in the test with T-47D breast was 100%; in the test on BT-549 breast it was 81.2%; with MDA-MB-435 melanoma, 93.3%; in the test with SW-620 colon, 105%; with MCF7 breast it was 93.9%; in the test with HCT-116 colon, 101%. Further, the growth was 98.8% in the test on HCC-2998 colon and 97.4% in the test with KM12 colon.
